Results published in PubChem BioAssay (EPA / NIEHS).
Where “and” joins values, the source holds several entries; their conditions need not be identical. Identical values can stand only once. Some compounds were tested as several samples or in several runs, with calls that do not always agree. Calls of active or inactive are those of the source. How the source made its calls, unless noted: active means hit-call score of the fitted dose curve at least 0.9, where 1 is the maximum; inactive means score below 0.9.

Read-out: not listed separately
Experiment: BSK_SAg_Proliferation: Cell Proliferation Assessment in the BioMAP Diversity Plus: SAg Assay (AID 2283095);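 further: relative cell number as total protein by SRB absorbance in sub-confluent culture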
Conditions: primary human HUVEC with PBMC
Procedure, shortened: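 HUVEC/PBMC co-culture, 96-well. TCA-fixed (10%), 0.1% SRB stain, A560 at 96 h. Protein content used as viability readout; bidirectional fitting vs DMSO control.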

| Structure (SMILES) | outcome | AC50 |
| --- | --- | --- |
| O=C(Oc1ccc(Br)cc1)N1CCN2CCC1CC2 | inactive |  |
| ClC1=C(Cl)[C@]2(Cl)[C@H]3[C@H]([C@@H]4C=C[C@H]3C4)[C@@]1(Cl)C2(Cl)Cl |  | 15 µM (active) |
| CCCCCCCCCCCCCN1CC(C)OC(C)C1 (stereo unspecified) | inactive |  |
| CN(C)c1ccc(C(=O)c2ccc(N(C)C)cc2)cc1 |  | 0.578 µM (active) |
| Cc1ccc([N+](=O)[O-])cc1 | inactive |  |
| CN(C)[C@@H]1C(=O)C(C(N)=O)=C(O)[C@@]2(O)C(=O)C3=C(O)c4c(O)cccc4[C@@](C)(O)[C@H]3C[C@@H]12 | inactive |  |
| C[C@]12C=CC3=C4CCC(=O)C=C4CC[C@H]3[C@@H]1CC[C@@H]2O | inactive |  |
| O=[N+]([O-])C(Br)(CO)CO |  | 8.35 µM (active) |
| O=Cc1ccco1 | inactive |  |
| c1ccc(N=Nc2ccccc2)cc1 | inactive |  |
| Cn1cc(-c2ccccc2)c(=O)c(-c2cccc(C(F)(F)F)c2)c1 | inactive |  |
| CCOc1cccc(C2(N3CCN(c4ccccc4)CC3)CCC(C)CC2)c1 (stereo unspecified) | inactive |  |
| [O-][Cl+]O | inactive |  |
| CCN(CC)N=O | inactive |  |
| CCCSC(=O)N(CCC)CCC | inactive |  |
| CC(C)(O)c1cnn2c(-c3ccc(F)c(-c4c(F)cccc4C#N)c3)cnc2n1 | inactive |  |
| c1ccc(NNc2ccccc2)cc1 | inactive |  |
| Clc1ccc(Cl)c(Cl)c1 | inactive |  |
| CC(C)COC(=O)c1ccccc1C(=O)OCC(C)C |  | 30.3 µM (active) |
| CN(C)C(=O)Nc1ccc(Cl)cc1 |  | 20 µM (active) |
| [As]#[In] | inactive |  |
| COP(=S)(OC)SCN1C(=O)c2ccccc2C1=O | inactive |  |
| N#CC(Br)(Br)C(N)=O | inactive |  |
| C=CCc1ccc2c(c1)OCO2 | inactive |  |
| COC(=O)c1ccccc1N | inactive |  |
| CCNS(=O)(=O)C(F)(F)C(F)(F)C(F)(F)C(F)(F)C(F)(F)C(F)(F)C(F)(F)C(F)(F)F |  | 19.3 µM (active) and 45 µM (active) and 23.6 µM (active) |
| CCC12COCN1COC2 | inactive |  |

Read-out: not listed separately
Experiment: BSK_SAg_SRB: Viability Assessment in the BioMAP Diversity Plus: SAg Assay (AID 2283096);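 further: cells read one day after compound addition; hits may be either gain or loss of signal compared with DMSO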
Conditions: primary human HUVEC with PBMC
Procedure, shortened: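 SRB absorbance at 560 nm served as the viability read-out. Cells (HUVEC plus peripheral blood mononuclear cells) were TCA-fixed and stained 24 h post-dosing; activity fitted in both directions against DMSO controls.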

| Structure (SMILES) | outcome | AC50 |
| --- | --- | --- |
| O=C(Oc1ccc(Br)cc1)N1CCN2CCC1CC2 | inactive |  |
| ClC1=C(Cl)[C@]2(Cl)[C@H]3[C@H]([C@@H]4C=C[C@H]3C4)[C@@]1(Cl)C2(Cl)Cl |  | 25.8 µM (active) |
| CCCCCCCCCCCCCN1CC(C)OC(C)C1 (stereo unspecified) | inactive |  |
| CN(C)c1ccc(C(=O)c2ccc(N(C)C)cc2)cc1 |  | 14.6 µM (active) |
| Cc1ccc([N+](=O)[O-])cc1 | inactive |  |
| CN(C)[C@@H]1C(=O)C(C(N)=O)=C(O)[C@@]2(O)C(=O)C3=C(O)c4c(O)cccc4[C@@](C)(O)[C@H]3C[C@@H]12 | inactive |  |
| C[C@]12C=CC3=C4CCC(=O)C=C4CC[C@H]3[C@@H]1CC[C@@H]2O |  | 7.24 µM (active) |
| O=[N+]([O-])C(Br)(CO)CO |  | 30.6 µM (active) |
| O=Cc1ccco1 | inactive |  |
| c1ccc(N=Nc2ccccc2)cc1 | inactive |  |
| Cn1cc(-c2ccccc2)c(=O)c(-c2cccc(C(F)(F)F)c2)c1 | inactive |  |
| CCOc1cccc(C2(N3CCN(c4ccccc4)CC3)CCC(C)CC2)c1 (stereo unspecified) | inactive |  |
| [O-][Cl+]O | inactive |  |
| CCN(CC)N=O | inactive |  |
| CCCSC(=O)N(CCC)CCC | inactive |  |
| CC(C)(O)c1cnn2c(-c3ccc(F)c(-c4c(F)cccc4C#N)c3)cnc2n1 | inactive |  |
| c1ccc(NNc2ccccc2)cc1 | inactive |  |
| Clc1ccc(Cl)c(Cl)c1 | inactive |  |
| CC(C)COC(=O)c1ccccc1C(=O)OCC(C)C | inactive |  |
| CN(C)C(=O)Nc1ccc(Cl)cc1 | inactive |  |
| [As]#[In] | inactive |  |
| COP(=S)(OC)SCN1C(=O)c2ccccc2C1=O | inactive |  |
| N#CC(Br)(Br)C(N)=O | inactive |  |
| C=CCc1ccc2c(c1)OCO2 | inactive |  |
| COC(=O)c1ccccc1N | inactive |  |
| CCNS(=O)(=O)C(F)(F)C(F)(F)C(F)(F)C(F)(F)C(F)(F)C(F)(F)C(F)(F)C(F)(F)F | inactive | 43.3 µM (active) and 51.2 µM (active) |
| CCC12COCN1COC2 | inactive |  |

Biological target: human CYP1A2, CYP1A2 (gene 1544) (UniProt P05177)
Experiment: NVS_ADME_hCYP1A2: NovaScreen (NVS) CYP450-related Enzyme Activity (ADME) Assay for human CYP1A2 (AID 2283102; active means hit-call score of the fitted dose curve at least 0.9, where 1 is the maximum;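 on AC50: potency for inhibition since loss of fluorescence marks reduced CYP1A2 activity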)
Conditions: not given
Procedure, shortened: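 Fluorescence-intensity enzyme activity read-out, taken 0.5 h post-dosing, using insect-cell-derived recombinant CYP1A2 and specific fluorescent substrate. Acetonitrile served as negative control/baseline. Single-concentration duplicate screen at 10 uM, then concentration-response follow-up.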

Chain of human CYP1A2, CYP1A2 (gene 1544) (P05177 whole entry, looked up): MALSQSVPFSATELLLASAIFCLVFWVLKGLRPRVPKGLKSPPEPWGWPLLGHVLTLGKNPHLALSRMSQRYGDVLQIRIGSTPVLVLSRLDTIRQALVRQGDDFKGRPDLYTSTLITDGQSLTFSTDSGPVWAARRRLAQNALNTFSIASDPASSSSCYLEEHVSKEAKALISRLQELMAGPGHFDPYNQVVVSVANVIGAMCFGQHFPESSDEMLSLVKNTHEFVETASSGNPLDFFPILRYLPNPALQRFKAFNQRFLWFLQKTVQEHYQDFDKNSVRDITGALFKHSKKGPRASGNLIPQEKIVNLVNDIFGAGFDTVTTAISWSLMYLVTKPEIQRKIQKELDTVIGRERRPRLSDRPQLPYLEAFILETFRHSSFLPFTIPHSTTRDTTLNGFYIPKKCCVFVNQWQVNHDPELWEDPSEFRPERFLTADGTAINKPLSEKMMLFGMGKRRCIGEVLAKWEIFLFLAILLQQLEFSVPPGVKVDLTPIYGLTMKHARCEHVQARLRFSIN

| Structure (SMILES) | AC50 | outcome |
| --- | --- | --- |
| O=[N+]([O-])C(Br)(CO)CO | 3.15 µM (active) |  |
| CCOc1cccc(C2(N3CCN(c4ccccc4)CC3)CCC(C)CC2)c1 (stereo unspecified) |  | inactive |
| CC(C)COC(=O)c1ccccc1C(=O)OCC(C)C | 7.52 µM (active) |  |
| CN(C)C(=O)Nc1ccc(Cl)cc1 | 6.62 µM (active) |  |
| COP(=S)(OC)SCN1C(=O)c2ccccc2C1=O | 3.71 µM (active) |  |
| N#CC(Br)(Br)C(N)=O |  | inactive |
